F-actin modifier: alters cytoskeleton assembly in HUVEC cells; HUVEC TNFa F-actin phalloidin imaging, high content; inhibition, % at 2 µM; 91,000 tested, 0.18% active; AID 836;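 active means inhibition above the batch mean plus 3 SD and confirmed as a hit by visual image inspection, cut at about 30% in these data, passing the limit was not always enough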
HUVEC tox TNFa: toxic to HUVEC cells under TNF alpha stimulation; HUVEC TNFalpha-stimulated, Hoechst cell count, imaging; cell count reduction, % at 2 µM; 93,000 tested, 0.17% active; AID 848;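 active means cell count reduction exceeding the screen mean by over 5 SD, scaled to untreated wells per plate, cut at about 78% in these data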;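 further: cells counted after 24 h of TNF alpha exposure following the 1 h pretreatment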
E-sel TNF inh: TNF alpha driven E-selectin expression inhibition | AID 1246 | inhibition, % at 2 µM | HUVEC TNFa-induced E-selectin immunofluorescence, high content | 120,000 tested, 0.71% active;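 active means inhibition above the batch mean plus 3 SD, and confirmed as a hit on visual image review, cut at about 43% in these data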;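 further: 0% = TNF-stimulated DMSO wells and 100% = unstimulated control wells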
VCAM1 TNFa inh: reduces TNF alpha induced VCAM1 expression in HUVEC. inhibition, % at 2 µM. HUVEC TNFa-induced VCAM-1 immunofluorescence, high-content imaging. AID 802. 95,000 tested, 0.48% active;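 active means inhibition above the batch mean plus 3 SD, with images confirmed as a hit by eye, cut at about 37% in these data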;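 further: 0% = TNF-stimulated DMSO wells and 100% = unstimulated control wells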
An asterisk follows results filed as active; nt = not tested or not shown. Only some compounds are listed: those with a hit (about 1.1% of all), similar ones and a draw of the others.

SMILES	F-actin modifier	HUVEC tox TNFa	E-sel TNF inh	VCAM1 TNFa inh
O=c1cc(C(F)F)oc2c1ccc1ccccc12	nt	nt	92.6*	nt
O=Cc1ccc(OCc2ccccn2)cc1	14.8	-26.1	44.5*	-0.8
c1ccc(-c2ccnc3nc(N4CCN(c5ccccc5)CC4)nn23)cc1	-16.2	-14.3	9.2	0.6
CN=c1sc2ccccc2n1CC(O)COc1ccccc1 (centres undefined)	-15.0	69.6	nt	75.0*
CCN=c1sc2ccccc2n1CC(O)COc1ccccc1 (centres undefined)	-13.3	7.2	20.7	2.5

Bioassay records deposited in PubChem by Columbia University Molecular Screening Center.
